Source: PubChem BioAssay
PLCg1 inh: PLC-gamma1 enzyme inhibitors, primary screen, biochemical, fluorescence, purified enzyme | 1-phosphatidylinositol 4,5-bisphosphate phosphodiesterase gamma-1 (Homo sapiens), P19174 | fluorogenic substrate | inhibition, % at 12.2 µM | 0.84% of 370,000 active | AID 720700, 2013
PLCb3 inh: human PLC-beta3 inhibitors, primary screen, biochemical, fluorescence | Purified PLC-beta3, fluorogenic substrate | 0.18% of 370,000 active | inhibition, % at 12.2 µM; in the data active = inhibition above about 11%;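 note: 0% = median of compound wells on plate and 100% = full blocker control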
proKLK7 act: proKLK7 zymogen activators, primary screen, biochemical, fluorescence intensity. Kallikrein-7 (Homo sapiens), P49862. activation, % at 7 µM. purified proKLK7, EDANS-DABCYL substrate fluorescence; 100% is mature enzyme control, 0% vehicle. 0.9% of 370,000 active;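 active = activation above the mean of all tested compounds plus 3 SD, computed per campaign excluding outliers beyond control limits, cut at about 13% in these data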
ADAM10 inh: human ADAM10 inhibitors, primary screen, biochemical, QFRET, HTS; Disintegrin and metalloproteinase domain-containing protein 10 (Homo sapiens), O14672; recombinant ADAM10, EDANS/DABCYL FRET peptide cleavage, 3 h; inhibition, % at 7 µM; 0.62% of 370,000 active; AID 720582, 2013;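 active = inhibition above a per-campaign cutoff equal to the mean of compounds falling between control-based bounds plus 3 SD, cut at about 20% in these data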;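 note: 0% = DMSO wells while the 100% control is not disclosed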
ADAM17 inh: ADAM17 inhibitors, primary screen, biochemical, QFRET | Disintegrin and metalloproteinase domain-containing protein 17 (Homo sapiens), P78536 | recombinant ADAM17, EDANS/DABCYL FRET peptide cleavage | inhibition, % at 6.95 µM | 0.83% of 370,000 active | AID 720648, 2013;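 active = inhibition above the mean of compounds lying between control limits plus 3 SD, set per campaign, cut at about 8.5% in these data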;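 note: 0% = DMSO-only wells as the low control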
ADAM10 confirm: human ADAM10 inhibitors, confirmation, biochemical, QFRET, triplicate | inhibition, % at 6.95 µM | ADAM10 QFRET peptide cleavage, EDANS fluorescence | shares compounds with ADAM10 inh | 1% of 2,100 active;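 active = inhibition above about 20% chosen separately for each screening run, limit read from the data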;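 note: 0% = DMSO wells and 100% = marimastat wells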
ADAM17 ctr: ADAM17 inhibitors, counter-screen for ADAM10 exosite inhibitor project, biochemical, QFRET, high throughput; 0.5% of 2,100 active; shares compounds with ADAM10 inh; AID 743214, 2013; ADAM17 QFRET peptide cleavage, EDANS fluorescence; inhibition, % at 6.95 µM;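 active = mean triplicate inhibition above the solvent-only control wells' mean plus 3 SD, cut at about 12% in these data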;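 note: 0% = DMSO wells and 100% = marimastat wells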
ADAM10 ctr: ADAM10 inhibitors, counter-screen for ADAM17 exosite inhibitor project, biochemical, FRET, human ADAM10 | shares compounds with ADAM17 inh | recombinant ADAM10, EDANS/DABCYL FRET peptide cleavage, 3 h | inhibition, % at 6.95 µM | 47% of 2,900 active | AID 743256, 2014;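 active = mean inhibition over the triplicate runs exceeds the activity threshold set in the earlier primary screen, cut at about 20% in these data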;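 note: 0% = DMSO wells and 100% = marimastat wells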
ADAM17 confirm: ADAM17 inhibitors, hit retest, confirmation, biochemical, QFRET peptide cleavage | recombinant ADAM17, EDANS/DABCYL QFRET peptide cleavage | shares compounds with ADAM17 inh | inhibition, % at 6.95 µM | 65% of 2,900 active;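 active = mean inhibition across replicates above the hit cutoff set in the primary screen, cut at about 8.5% in these data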;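 note: 0% = DMSO wells and 100% = marimastat wells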
PLCg1 ctr: PLC-gamma1 enzyme inhibitors, counter-screen for PLC-beta3 inhibitor project, biochemical, fluorescence. inhibition, % at 12.3 µM. AID 743258, 2014. shares compounds with PLCg1 inh. purified PLC-gamma1, fluorogenic substrate. 3.1% of 3,300 active
PLCb3 confirm: PLC-beta3 inhibitor confirmation, biochemical, fluorescence, purified enzyme; shares compounds with PLCg1 inh; 1% of 3,300 active; inhibition, % at 12.3 µM; AID 743261, 2014; fluorogenic substrate fluorescence; in the data active = inhibition above about 11%
* hit, by the source's call; / = not tested or not shown. Rows were chosen to be rich in hits. Some 2.9% of all compounds tested hit in one or more screens of this group. Cut-off read from the data, not from the text of the source, unless noted: active = inhibition above about 9.5%; inactive = the rest.

SMILES | PLCg1 inh | PLCb3 inh | proKLK7 act | ADAM10 inh | ADAM17 inh | ADAM10 confirm | ADAM17 ctr | ADAM10 ctr | ADAM17 confirm | PLCg1 ctr | PLCb3 confirm
CCOC(=O)[C@]12CCCC3=C1N(CCC3)C(=O)[C@@H](CC(=O)NCc1cccc(C(F)(F)F)c1)C2 | -1 | 0 | 0 | -5 | -6 | / | / | / | / | / | /
S=C(Nc1cccc(Br)c1)OC1CCC12CCC(c1ccccc1)CC2 (stereo not drawn) | -2 | 0 | 0 | 0 | 0 | / | / | / | / | / | /
COc1cccc(NC(=O)C2(C)CCN2C(=O)CC2CCCC2)c1 (stereo not drawn) | 2 | 1 | 0 | 0 | -1 | / | / | / | / | / | /
Clc1cc(Cl)cc(CN2CCN(c3ncc(Cc4ccccc4)cn3)CC2)c1 | 2 | -3 | 1 | -14 | 0 | / | / | / | / | / | /
C=CCC[C@H](Cc1ccc(F)cc1)C(=O)OC[C@H](Cc1c[nH]c2ccccc12)NC(=O)[C@@H](CC=C)CC(=O)N[C@H](CO)Cc1ccccc1 | 12* | -3 | 0 | 30* | 12* | 13 | 3 | 38* | 22* | 5 | -1
COc1ccc(C(=O)NCC2CCN(C(=O)C(=O)c3cc4ccccc4o3)CC2)c(OC)c1 | -1 | 3 | 1 | -4 | -1 | / | / | / | / | / | /
C=C1CC2(CC(c3ccccc3)OC(c3ccccc3)C2)OC1=O (stereo not drawn) | 13* | 10 | 0 | 15 | 9.6* | / | / | -8 | -1 | -2 | -2
O=C(COC(=O)/C=C/c1cccc(Cl)c1)Nc1ccc(N2CCOCC2)cc1 | 2 | 0 | 0 | -5 | -5 | / | / | / | / | / | /
COC(=O)NC1CC2C=CC1C1C=CC21 (stereo not drawn) | 1 | -90 | 0 | -3 | 1 | / | / | / | / | / | /
CN1/C(=C/C(=O)C2CCC2)Sc2ccccc21 | 11* | 10 | 1 | 14 | 12* | / | / | 8 | 8 | 0 | 2
CC(=O)c1ccc(Nc2nc(C(N)Cc3ccc(Cl)cc3)cs2)cc1 (stereo not drawn) | -140 | -187 | 0 | -43 | -11 | / | / | / | / | / | /
Nc1c(Cl)cc(-c2csc(N3CCCC3c3nc4cc(Cl)c(Cl)cc4n3CCCO)n2)cc1Cl (stereo not drawn) | -6 | -5 | 0 | 5 | 0 | / | / | / | / | / | /
Cc1cccc(NC(=S)NNc2ncc(C(F)(F)F)cc2Cl)c1 | -3 | -1 | 0 | 21* | 13* | 2 | 0 | 1 | 1 | / | /
O=C(Nc1ccc(F)c(Cl)c1)c1cc(C2CCCN(S(=O)(=O)c3cccc4cccnc34)C2)on1 (stereo not drawn) | 1 | 11* | 0 | 25* | 12* | 4 | 2 | 25* | 13* | -9 | -5
O=S1(=O)C=CCN1Cc1cn(Cc2ccc(C(F)(F)F)cc2)nn1 | -3 | 1 | 0 | -3 | 0 | / | / | / | / | / | /
Cc1ccc(-n2nc3cc(C)c(N)cc3n2)cc1 | -365 | -468 | 0 | -370 | -96 | / | / | / | / | / | /
COc1ccc(C2CC(O)(c3ccccc3)Oc3cc(OC)c(OC)c(OC)c32)cc1 (stereo not drawn) | -1 | 2 | 0 | 13 | 6 | / | / | / | / | / | /
C=CCC[C@H](Cc1ccc(F)cc1)C(=O)OC[C@@H](Cc1c[nH]c2ccccc12)NC(=O)[C@@H](CC=C)CC(=O)N[C@H](CO)Cc1ccccc1 | 4 | 1 | 0 | 7 | 5 | / | / | / | / | / | /
O=C(NCCSc1ccccn1)c1ccc(Cl)cc1 | 0 | -1 | 0 | -12 | -4 | / | / | / | / | / | /
CC(C)(C)NC(=O)NC(=O)COc1ccc(Br)cc1Br | 11* | 7 | 0 | 20* | 6 | 2 | 0 | / | / | -2 | 1
Cc1cccc(C)c1-n1nnnc1C1(C)CCC(=O)N1Cc1ccco1 (stereo not drawn) | 2 | 2 | -1 | 2 | -2 | / | / | / | / | / | /
O=C(NCC(c1ccccc1)c1ccccc1)[C@H](Cc1c[nH]c2ccccc12)NC1(C(=O)NC2CCCCC2)CCC1 | 10* | 7 | / | 24* | 14* | 7 | 2 | 34* | 24* | -3 | -1
CC1C(=O)C(C)C(c2cc(Br)ccc2O)NC1c1cc(Br)ccc1O (stereo not drawn) | 7 | -3 | 0 | 34* | 15* | 10 | 3 | -257 | -22 | / | /
COc1cccc(NC(=S)N(Cc2ccccn2)Cc2ccccc2Cl)c1 | 6 | 3 | 1 | 22* | 9.3* | 2 | 2 | 24* | 13* | / | /
CCN(CC)C(=O)c1nc[nH]c1C(=O)N(CC)CC | 14* | 7 | 0 | 9 | 9.2* | / | / | 6 | 4 | 0 | 0
